Results on four molecules are retold here after PubChem BioAssay (EPA / NIEHS).

Assay [1] can be described thus: ATG_CRE_CIS: Attagene CIS-FACTORIAL HepG2 Assay for human cAMP Responsive Element (CRE) binding protein 3 (AID 2282926). Particulars: HepG2 CRE cis-reporter, Attagene multiplexed mRNA; actives raise or lower the signal. An outline of the steps: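 Induced reporter mRNA from a CRE cis element, measured in HepG2 among many multiplexed units at 24 h. Detection used RT-PCR plus capillary electrophoresis of fluorescent fragments; DMSO served as negative control.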

Assay [2] deals with CCAAT/enhancer-binding protein beta (Homo sapiens) (UniProt P17676). As to the kind of experiment: ATG_C_EBP_CIS: Attagene CIS-FACTORIAL HepG2 Assay for human CCAAT/Enhancer Binding Protein (C/EBP) beta (AID 2282927). Particulars: HepG2 Attagene cis-factorial transcription factor reporter; actives raise or lower the signal. An outline of the steps:
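Following a 24 h incubation with test chemical, transfected HepG2 cells yielded RNA whose reporter transcripts were quantified by RT-PCR and fluorescent capillary electrophoresis, with DMSO serving as baseline for bidirectional fitting.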

A short description of assay [3]: ATG_CMV_CIS: Attagene CIS-FACTORIAL HepG2 Assay for human CMV (Internal Marker) (AID 2282928).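 Note: endpoint acts as a background internal control marker rather than a target.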 As to conditions: HepG2 CMV promoter reporter, transcription factor profiling; actives raise or lower the signal. An outline of the steps:
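24 h chemical treatment, HepG2 with transient multi-reporter transfection; RNA → oligo(dT) RT → PCR → 6-FAM extension → HpaI digest → CE fluorescence. Bidirectional fit, DMSO negative control.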

Assay [4] in a line: ATG_DR4_LXR_CIS: Attagene CIS-FACTORIAL HepG2 Assay for human Liver X Receptor (LXR), DR4 submotif (AID 2282929). As to conditions: HepG2 Attagene DR4 cis-reporter, mRNA transcription; actives raise or lower the signal. An outline of the steps: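 The endpoint is DR4-element-driven reporter transcripts after 24 h chemical exposure of transfected HepG2 cells. These were measured via RT-PCR and capillary electrophoresis, and gain or loss of signal was fitted relative to DMSO controls.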

The target of assay [5] is Aryl hydrocarbon receptor (Homo sapiens) (UniProt P35869). As to the kind of experiment: ATG_Ahr_CIS: Attagene CIS-FACTORIAL HepG2 Assay for human Aryl Hydrocarbon Receptor (Ahr) (AID 2282930). As to conditions: HepG2 AhR cis-factorial reporter transcription; actives raise or lower the signal. An outline of the steps:
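Values derive from bidirectional fitting against DMSO negative control. Underlying signal: cis-element reporter mRNA in transiently transfected HepG2, harvested 24 h post-dose and measured by RT-PCR plus capillary electrophoresis.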

Assay [6] in a line: ATG_AP_1_CIS: Attagene CIS-FACTORIAL HepG2 Assay for human Activator Protein 1 (AP-1) (AID 2282931). As to conditions: HepG2 Attagene cis-factorial AP-1 reporter mRNA; actives raise or lower the signal. An outline of the steps: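 Readout is reporter transcript level from endogenous transcription factor activity, quantified by RT-PCR with fluorescent primer extension and capillary electrophoresis. Transiently transfected HepG2 cells, 24 h exposure. Curves fitted both directions versus DMSO.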

Assay [7] can be described thus: ATG_AP_2_CIS: Attagene CIS-FACTORIAL HepG2 Assay for human Activator Protein 2 (AP-2) (AID 2282932). As to conditions: HepG2 AP-2 cis-reporter, Attagene transcription factor profiling; actives raise or lower the signal. An outline of the steps: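 Assay in transfected HepG2 with promoter-regulated reporters, 24 h incubation after dosing. Signal is reporter mRNA fluorescence (RT-PCR, capillary electrophoresis), analysed for both increases and decreases relative to DMSO controls.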

Assay [8] can be described thus: ATG_BRE_CIS: Attagene CIS-FACTORIAL HepG2 Assay for human Bone Morphogenetic Protein (BMP) Response Element (BRE) (AID 2282933). Particulars: HepG2 BMP response element reporter, Attagene transcription factor profiling; actives raise or lower the signal. An outline of the steps:
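Read-out: reporter mRNA induction quantified by RT-PCR and capillary electrophoresis after 24 h chemical exposure of transfected HepG2 cells. Endogenous factor activity on the BMP response element; gain or loss fitted against DMSO baseline.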

Assay [9] has as its target Retinoic acid receptor alpha (Homo sapiens) (UniProt P10276). As to the kind of experiment: ATG_DR5_RAR_CIS: Attagene CIS-FACTORIAL HepG2 Assay for human Retinoic Acid Receptor Alpha (RARE), DR5 submotif (AID 2282934). As to conditions: HepG2 Attagene cis-factorial RARE DR5 reporter, mRNA; actives raise or lower the signal. The procedure, abridged: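 Endpoint fitted in both directions relative to DMSO as negative control. It reflects DR5 cis-element reporter mRNA induction in transiently transfected HepG2 cells, measured 24 h after dosing through RT-PCR and fluorescent capillary electrophoresis.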

Assay [10] concerns the target Transcription factor E2F1 (Homo sapiens) (UniProt Q01094). The assay is described as follows: ATG_E2F_CIS: Attagene CIS-FACTORIAL HepG2 Assay for human E2F Transcription Factor 1 (AID 2282935). As to conditions: HepG2 Attagene cis-reporter, E2F reporter RNA transcripts; actives raise or lower the signal. The procedure, abridged:
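In this cis-factorial format, endogenous factor activity drives transfected reporters in HepG2; transcripts collected at 24 h are quantified by fluorescence after RT-PCR and capillary separation.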

Assay [11] is described as follows: ATG_E_Box_CIS: Attagene CIS-FACTORIAL HepG2 Assay for human Enhancer Box (E-box) (AID 2282936). Particulars: HepG2 E-box cis-reporter transcription, actives raise or lower the signal. The procedure, abridged:
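Measured 24 h post-dosing in HepG2 cells transfected with multiple cis-regulated reporter units, signal being reporter mRNA induction detected by fluorescent RT-PCR with capillary electrophoresis; gain or loss fitted against DMSO.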

A short description of assay [12]: ATG_M_61_CIS: Attagene CIS-FACTORIAL HepG2 Assay for M61 Transcription Factor (Internal Marker) (AID 2282937). Particulars: HepG2 Attagene CIS-FACTORIAL M61 internal marker reporter; actives raise or lower the signal. An outline of the steps: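 Readout is reporter mRNA by RT-PCR, fluorescent primer extension and capillary electrophoresis, with gain or loss fitted relative to DMSO. Transfected HepG2 cells carrying endogenous-TF-driven cis reporters were exposed to chemicals for 24 hours.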

Assay [13] can be described thus: ATG_EGR_CIS: Attagene CIS-FACTORIAL HepG2 Assay for human Early Growth Response 1 (EGR1) (AID 2282938). As to conditions: HepG2 Attagene CIS-FACTORIAL EGR reporter mRNA; actives raise or lower the signal. The procedure, abridged: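 After 24 h compound exposure, RNA from reporter-transfected HepG2 cells was reverse-transcribed, PCR-amplified, fluorescently labelled and resolved by capillary electrophoresis. EGR1 reporter transcript changes, up or down, were fitted against DMSO, reflecting endogenous transcription-factor activity.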

A short description of assay [14]: ATG_M_19_CIS: Attagene CIS-FACTORIAL HepG2 Assay for M19 Transcription Factor (Internal Marker) (AID 2282939). Particulars: HepG2 Attagene CIS-FACTORIAL M19 internal marker reporter; actives raise or lower the signal. The procedure, abridged: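 Readout: fluorescent reporter-transcript fragments by capillary electrophoresis after RT-PCR. Human HepG2 liver cells carried transfected MRTU constructs reporting endogenous transcription-factor activity; exposure 24 h. Gain or loss of signal fitted relative to DMSO.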

Assay [15] is described as follows: ATG_ERE_CIS: Attagene CIS-FACTORIAL HepG2 Assay for Estrogen Response Element (ERE) (AID 2282940). Particulars: HepG2 ERE cis-reporter, Attagene RNA transcript; actives raise or lower the signal. The procedure, abridged:
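Readout: reporter mRNA induction by RT-PCR, FAM-labelled primer extension, HpaI digestion and capillary electrophoresis, 24 h after dosing transfected HepG2 cells. Endogenous transcription factors act on cis-element-regulated reporters. Gain or loss fitted against DMSO.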

Assay [16] can be described thus: ATG_Ets_CIS: Attagene CIS-FACTORIAL HepG2 Assay for human Erythroblast Transformation Specific (ETS) (AID 2282941). Particulars: HepG2 ETS cis-reporter transcription, actives raise or lower the signal. The procedure, abridged:
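Cis-regulated reporter mRNA induction in HepG2 (transient transfection), 24 h exposure, RT-PCR plus capillary electrophoresis detection; DMSO serves as negative control and baseline.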

For assay [17], the target named is Hepatocyte nuclear factor 3-beta (Homo sapiens) (UniProt Q9Y261). As to the kind of experiment: ATG_FoxA2_CIS: Attagene CIS-FACTORIAL HepG2 Assay for human Forkhead box A2 (FOXA2) (AID 2282942). Particulars: HepG2 cis-reporter transcription factor activity, 24 h; actives raise or lower the signal. An outline of the steps: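 Endogenous transcription factor activity is captured via cis-element-driven reporter transcripts in transfected HepG2. Total RNA taken at 24 h post-dosing; labelled RT-PCR products resolved by capillary electrophoresis. Gain or loss fitted versus DMSO.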

The nature of assay [18]: ATG_FoxO_CIS: Attagene CIS-FACTORIAL HepG2 Assay for human Forkhead box O (FoxO) (AID 2282943). Particulars: HepG2 Attagene cis-reporter, FoxO element, mRNA; actives raise or lower the signal. An outline of the steps: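 Values reflect reporter mRNA induction or loss in HepG2 cells 24 h post-dosing, fitted bidirectionally with DMSO as negative control and baseline. Detection used RT-PCR and fluorescence capillary electrophoresis.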

Assay [19] is described as follows: ATG_GATA_CIS: Attagene CIS-FACTORIAL HepG2 Assay for human GATA Binding Protein (AID 2282944). Particulars: HepG2 GATA cis-element reporter, Attagene multiplex mRNA; actives raise or lower the signal. The procedure, abridged:
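Read-out: fluorescent reporter mRNA fragments resolved by capillary electrophoresis after RT-PCR. Human liver HepG2 cells carried transiently transfected cis-regulated reporter constructs; chemicals incubated 24 h; gain or loss of signal fitted relative to DMSO.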

The nature of assay [20]: ACEA_ER_80hr: ACEA Biosciences xCELLigence Real-Time Cell Analysis on Estrogen Receptor Agonism for Proliferation (AID 2282667; active = hit-call score of the fitted dose curve at least 0.9, where 1 is the maximum). Particulars: T47D proliferation, impedance (xCELLigence), 80 h. The procedure, abridged: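 T-47D cells monitored by electrical impedance (xCELLigence) with compound present throughout; 80 h timepoint, positive-direction fitting versus DMSO. Eight-point 1:4 dilutions from 100 uM final, duplicate plates.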

SMILES strings stand for the structures. Records with an inconclusive call do not appear. The source made the active and inactive calls. Rule for the calls, unless noted: active = hit-call score of the fitted dose curve at least 0.9, where 1 is the maximum; inactive = score below 0.9.

Chain of Retinoic acid receptor alpha (Homo sapiens) (P10276 whole entry, looked up): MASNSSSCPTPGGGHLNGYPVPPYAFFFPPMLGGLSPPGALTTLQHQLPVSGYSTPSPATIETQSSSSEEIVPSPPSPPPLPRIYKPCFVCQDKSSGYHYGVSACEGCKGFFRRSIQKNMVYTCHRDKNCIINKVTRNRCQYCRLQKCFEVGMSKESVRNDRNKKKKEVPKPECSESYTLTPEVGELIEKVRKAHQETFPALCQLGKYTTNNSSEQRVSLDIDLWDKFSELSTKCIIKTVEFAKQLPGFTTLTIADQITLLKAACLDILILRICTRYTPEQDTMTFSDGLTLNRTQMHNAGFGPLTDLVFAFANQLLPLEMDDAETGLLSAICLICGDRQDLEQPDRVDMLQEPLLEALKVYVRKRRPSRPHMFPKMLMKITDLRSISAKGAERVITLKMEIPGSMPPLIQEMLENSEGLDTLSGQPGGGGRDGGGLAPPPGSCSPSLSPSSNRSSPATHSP
Chain of Hepatocyte nuclear factor 3-beta (Homo sapiens) (Q9Y261 whole entry, looked up): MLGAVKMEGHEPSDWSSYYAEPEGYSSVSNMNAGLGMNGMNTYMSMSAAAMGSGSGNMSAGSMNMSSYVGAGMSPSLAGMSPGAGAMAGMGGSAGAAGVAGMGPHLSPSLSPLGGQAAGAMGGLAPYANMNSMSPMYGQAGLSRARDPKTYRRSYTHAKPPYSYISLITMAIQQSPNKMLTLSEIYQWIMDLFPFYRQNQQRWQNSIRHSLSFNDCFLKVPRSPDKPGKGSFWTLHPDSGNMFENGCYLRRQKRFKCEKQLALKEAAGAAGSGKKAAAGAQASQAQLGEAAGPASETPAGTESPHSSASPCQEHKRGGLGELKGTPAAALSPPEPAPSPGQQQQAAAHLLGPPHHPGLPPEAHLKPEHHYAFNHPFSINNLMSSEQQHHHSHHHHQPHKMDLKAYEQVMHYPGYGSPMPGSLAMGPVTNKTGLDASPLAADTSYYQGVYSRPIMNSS
Chain of Transcription factor E2F1 (Homo sapiens) (Q01094 whole entry, looked up): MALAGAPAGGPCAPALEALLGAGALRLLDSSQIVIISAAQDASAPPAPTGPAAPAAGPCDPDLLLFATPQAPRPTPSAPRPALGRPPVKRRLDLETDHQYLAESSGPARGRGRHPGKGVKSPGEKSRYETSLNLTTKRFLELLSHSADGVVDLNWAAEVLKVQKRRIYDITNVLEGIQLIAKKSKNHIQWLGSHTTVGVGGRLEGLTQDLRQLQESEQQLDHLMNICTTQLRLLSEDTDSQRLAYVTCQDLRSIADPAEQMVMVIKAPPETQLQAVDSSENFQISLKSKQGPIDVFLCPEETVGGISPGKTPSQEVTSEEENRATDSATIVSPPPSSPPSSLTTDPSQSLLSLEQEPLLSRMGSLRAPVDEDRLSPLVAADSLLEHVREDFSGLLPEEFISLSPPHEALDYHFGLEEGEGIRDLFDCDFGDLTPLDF
Chain of Aryl hydrocarbon receptor (Homo sapiens) (P35869 whole entry, looked up): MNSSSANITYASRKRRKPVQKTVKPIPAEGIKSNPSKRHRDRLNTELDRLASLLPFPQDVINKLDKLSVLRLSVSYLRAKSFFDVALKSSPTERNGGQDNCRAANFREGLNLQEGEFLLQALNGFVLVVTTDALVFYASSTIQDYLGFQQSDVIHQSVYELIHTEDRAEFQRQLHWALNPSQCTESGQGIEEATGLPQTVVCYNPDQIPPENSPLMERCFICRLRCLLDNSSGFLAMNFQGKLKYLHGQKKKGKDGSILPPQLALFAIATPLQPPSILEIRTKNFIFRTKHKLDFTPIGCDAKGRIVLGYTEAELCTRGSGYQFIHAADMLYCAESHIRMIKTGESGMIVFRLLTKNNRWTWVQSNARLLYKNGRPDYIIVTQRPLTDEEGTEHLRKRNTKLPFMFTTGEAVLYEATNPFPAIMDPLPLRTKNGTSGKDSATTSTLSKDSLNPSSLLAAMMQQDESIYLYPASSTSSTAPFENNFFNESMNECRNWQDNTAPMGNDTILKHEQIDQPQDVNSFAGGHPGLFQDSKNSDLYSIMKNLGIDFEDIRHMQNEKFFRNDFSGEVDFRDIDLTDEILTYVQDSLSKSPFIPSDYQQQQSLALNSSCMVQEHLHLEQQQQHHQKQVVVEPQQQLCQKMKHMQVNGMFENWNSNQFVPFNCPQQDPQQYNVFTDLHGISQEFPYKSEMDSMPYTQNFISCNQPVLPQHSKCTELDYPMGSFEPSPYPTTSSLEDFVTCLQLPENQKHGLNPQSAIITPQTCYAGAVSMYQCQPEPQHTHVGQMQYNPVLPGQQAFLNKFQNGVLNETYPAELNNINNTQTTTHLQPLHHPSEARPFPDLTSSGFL
Chain of CCAAT/enhancer-binding protein beta (Homo sapiens) (P17676 whole entry, looked up): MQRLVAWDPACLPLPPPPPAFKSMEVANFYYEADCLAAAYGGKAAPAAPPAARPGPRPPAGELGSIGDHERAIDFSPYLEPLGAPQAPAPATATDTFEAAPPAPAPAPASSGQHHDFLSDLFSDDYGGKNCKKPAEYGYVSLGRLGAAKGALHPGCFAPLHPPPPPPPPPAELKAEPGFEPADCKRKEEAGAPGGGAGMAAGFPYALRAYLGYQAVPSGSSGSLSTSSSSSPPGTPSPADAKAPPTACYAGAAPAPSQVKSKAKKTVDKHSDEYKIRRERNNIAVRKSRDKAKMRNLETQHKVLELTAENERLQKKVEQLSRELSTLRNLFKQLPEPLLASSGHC

In the case of `CN(N=O)C(=O)N[C@@H]1[C@@H](O)[C@H](O)[C@@H](CO)O[C@@H]1O`, the molecule was classed as inactive in assay [1], in assay [2], in assay [3], in [4], in assay [5] and in [6]. For the same molecule, the molecule was called inactive in [7], in assay [8], in assay [9], in [10], in assay [11] and in [12]. Also, the result in assay [13], in assay [14], in assay [15], in [16], in assay [17] and in assay [18] was inactive. The molecule was called inactive in assay [19].
Broadly, the AC50 is the midpoint of the concentration-response curve, whichever way the signal moves. As to `CC(C)(C)c1cc(CCC(=O)NCCCCCCNC(=O)CCc2cc(C(C)(C)C)c(O)c(C(C)(C)C)c2)cc(C(C)(C)C)c1O`, the AC50 in assay [20] is 50 µM (active). Besides, the call in assay [1], in assay [2], in [3], in [4], in [6] and in assay [8] was inactive. The molecule was classed as inactive in assay [9], in [10], in assay [11], in assay [13], in [14] and in [16]. Also, the molecule was classed as inactive in assay [17], in assay [18] and in assay [19].
In the case of `C=CCOC(=O)CC(C)C`, the molecule was called inactive in assay [20], in assay [1], in [2], in [3], in [5] and in assay [6]. The call in assay [8], in [9], in assay [10], in [11], in assay [12] and in assay [13] was inactive. The molecule was classed as inactive in assay [14], in assay [15], in [16], in assay [17], in [18] and in assay [19].
`O=S(=O)(Cl)C(F)(F)C(F)(F)C(F)(F)C(F)(F)C(F)(F)C(F)(F)C(F)(F)C(F)(F)F`: the call in assay [20], in [1], in [2], in [3], in assay [5] and in [7] was inactive. The outcome in assay [8], in assay [9], in [10], in assay [11], in [12] and in assay [13] was inactive. Moreover, the outcome in assay [14], in assay [16], in assay [17], in assay [18] and in assay [19] was inactive. For the same molecule, the AC50 in assay [15] was 29.4 µM (active).
